Coupling enz – counter-screen for Giardia aldolase inhibitors: coupling enzyme system. coupling enzyme system counterscreen, AmpLite Red fluorescence. activity change, negative = inhibition, % at 58.2 µM, hits read low. 0.67% of 290,000 active; in the data active = activity change below about -30%
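Compounds tested against the coupling enzymes alone at 57.5 uM final; readout was AmpLite Red fluorescence (525/598 nm) after 20 min at RT.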
Tau FP inhib – inhibitors of human tau fibril formation | P10636 | 0.39% of 280,000 active | K18 P301L tau heparin fibrillization, Alexa594 FP, 6 h | Potency, µM (highest dose often 57.7 µM), for the others: at the top dose activity, negative = inhibition, usual class: inhibitors; note: potency is the fitted concentration of half-maximal effect; nearly all actives have a fitted effect of over 55% in size
Target sequence (P10636 561-689 P618L limits assumed): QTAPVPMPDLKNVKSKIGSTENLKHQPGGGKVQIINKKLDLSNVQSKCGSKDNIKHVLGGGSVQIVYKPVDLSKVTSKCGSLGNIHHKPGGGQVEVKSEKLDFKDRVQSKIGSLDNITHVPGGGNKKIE
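Quantitative HTS format: compounds meet 15 uM recombinant K18 P301L tau and Alexa 594-tau tracer in 100 mM sodium acetate pH 7; 20 uM heparin triggers fibrillization at 37 C over 6 hr; FP gives the signal.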
Tau fibril ThT – tau fibrillization inhibition (ThT binding); P10636; recombinant tau K18 P301L, heparin-induced fibrillization, ThT fluorescence; Potency, µM (doses to about 57.4 µM), for inactives: at the top dose activity, negative = inhibition, hits mostly inhibitors; 2.1% of 270,000 active; note: potency is the fitted concentration of half-maximal effect; nearly all actives have a fitted effect of over 55% in size
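Using a mix of unlabeled (15 uM) and Alexa 594-labeled (0.24 uM) tau K18 P301L, heparin-triggered fibrillization over 6 hr at 37 C was scored by ThT fluorescence.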
Tau fluor counter – counter-screen for tau fibril formation inhibitors. AID 1463. tau K18 P301L Alexa594 fluorescence, heparin fibrillization. 0.93% of 280,000 active. Potency, µM (titrated, usually from 57.7 µM), for the others: top-dose activity change, negative = decrease; note: potency is the fitted concentration of half-maximal effect; nearly all actives have a fitted effect of over 55% in size
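Human tau K18 P301L (15 uM unlabeled, 0.24 uM Alexa 594-labeled) in 100 mM sodium acetate pH 7 with 20 uM heparin, 6 hr at 37 C. ThT 30 uM added, 1 hr ambient; Alexa 594 FP and total fluorescence read at 555/632 nm.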
Numbers without * were called inactive; ? = inconclusive; . = not tested or not shown; ! = not active in a repeat; [ ] = dose if it differs, or a comment. In the library only some 2.7% were active in any assay of this set; here they are far more common. Unless noted, calls come from the whole dose curve; as a rule, active = well fitted curve in the direction sought with a large enough effect; inconclusive = small, poorly fitted or top-dose-only effect, or another doubt; inactive = no such curve, though single readings can be large; an effect the other way counts as inactive or inconclusive. % is set by controls: 0 for no effect and ±100 for the full control effect.

SMILES	Coupling enz	Tau FP inhib	Tau fibril ThT	Tau fluor counter
CSc1ncc(/C=C2/C(=O)NC(=O)N(c3ccc(C(C)C)cc3)C2=O)cn1	-1	?	25µM*	-18%
CC[C@@H](CO)NC(=O)[C@@H]1C=C2c3cccc4c3c(cn4C)C[C@H]2N(C)C1	-56*!	?	25µM*!	?
c1nc[n]([Sn]([CH]2CCCCC2)([CH]2CCCCC2)[CH]2CCCCC2)n1	1	.	.	.
CN(C)c1ccc(/C=C/[N+](=O)[O-])cc1	0	-1%	10µM*	?
CNCc1ccccc1	-1	-16%	?	?
COc1cc(/C=C2\C(=O)NC(=O)N(c3ccccc3)C2=O)c([N+](=O)[O-])cc1OC	-6	-14%	?	16%
O=C1CC(N2CC=C(c3ccccc3)CC2)C(=O)N1c1ccc(F)cc1 (centres undefined)	-3	-14%	?	-16%
NC(=O)CSP(=O)(c1ccccc1)c1ccccc1	0	?	28µM*	-15%
CN(C)/C=C1/C(=O)NC(=O)N(CCNc2ncc(C(F)(F)F)cc2Cl)C1=O	10	?	16µM*	-9%
CCC(CO)NC(=O)C1C=C2c3cccc4[nH]cc(c34)CC2N(C)C1 (centres undefined)	-21	-8%	-16%	-17%
CN1C[C@H](C(=O)N[C@]2(C)O[C@@]3(O)[C@H]4CCCN4C(=O)[C@H](Cc4ccccc4)N3C2=O)C[C@H]2c3cccc4[nH]cc(c34)C[C@@H]21	-1	7%	?	7.1µM*[quencher]
COc1cccc([C@@]2(O)CCCCC2CN(C)C)c1 (some centres undefined)	-1	.	.	.
c1cncc(C2CCCCN2)c1 (centres undefined)	2	-2%	-5%	0%
COc1ccc(/C=C/C(=O)Nc2ccc(C)cc2)cc1	.	?	12%	-22%
Cc1ccc(-n2ncc(C(=O)N3CCN(c4ccc(Cl)cc4)CC3)c2C2CCN(C(=O)OC(C)(C)C)CC2)c(C)c1	.	1%	?	-12%
CCOCCCNC(=O)c1c[nH]c2ccc(S(=O)(=O)N(C)c3ccc(Cl)cc3F)cc2c1=O	.	?	3%	?
O=C(Nc1ccc2nc(SCC(=O)N3CCOCC3)sc2c1)c1ccc(Cl)cc1	.	?	7%	-25%
CCCCN1C(=O)NC(=O)/C(=C/c2cnc(SC)nc2)C1=O	7	-13%	?	-18%
COc1ccc(-c2oc3cc(OC)ccc3c(=O)c2O)cc1	2	?	-12%	-20%
Cc1ccc(NC(=O)Nc2ccc3nc(N4CCN(C)CC4)cc(C)c3c2)cc1F	.	?	14µM*	7.1µM*[quencher]
O=C(CSc1ccccn1)Nc1cccc2ccccc12	-77*	3%	?	-22%
COc1cc(/C=C2\C(=O)NC(=O)N(c3ccccc3)C2=O)cc(OC)c1O	-33*	?	?	-22%
C=C(C)C1CCC(C)=CC1c1c(OC)cc(C)cc1OC (centres undefined)	-3	.	.	.
COC(=O)[C@H]1[C@H](c2ccccc2)C(=O)[C@@]2(O)c3ccccc3O[C@@]12c1ccccc1	0	-15%[11.6 µM]	-10%[11.5 µM]	-20%[11.6 µM]
CC(C)[C@@]1(NC(=O)[C@@H]2C[C@H]3c4cccc5[nH]cc(c45)C[C@@H]3N(C)C2)O[C@@]2(O)[C@H]3CCCN3C(=O)[C@H](Cc3ccccc3)N2C1=O	-5	0%	?	13µM*[quencher]
SMILES	Coupling enz	Tau FP inhib	Tau fibril ThT	Tau fluor counter
Nc1c(C(=O)NC2CCCC2)c2nc3ccccc3nc2n1CC1CCCO1 (centres undefined)	-46*	-9%	-16%	-19%
CCOc1ccc(-c2nc3ccc(-c4nc5ccc(N6CCN(C)CC6)cc5[nH]4)cc3[nH]2)cc1	-2	6%	2.8µM*	?
COc1ccc2nc(NC(=O)c3nc(S(=O)(=O)Cc4cccc(C)c4)ncc3Cl)sc2c1	.	-10%	14µM*	?
C=CCN1C(=O)NC(=O)/C(=C/C=C/c2ccccc2)C1=O	2	?	28µM*	-20%
O=C1C(Cl)=C(N2CCCCCC2)C(=O)N1c1ccccc1	8	?	25µM*	?
Cc1cc(O)c2c(c1)C(=O)c1cc(O)cc(O)c1C2=O	-3	11%	10µM*	16µM*[quencher]
CCOc1ccc(CCNC(=O)c2cc3c(-c4cccc(OC)c4)nn(C)c3s2)cc1OCC	.	-18%	?	?
COc1ccc(N2C(=O)C(Cl)=C(N3CCN(Cc4ccccc4)CC3)C2=O)cc1	-3	28µM*	25µM*	-30%
COc1ccc(-c2c3c(=O)n(C)c(=O)n(C)c3c3n2-c2ccccc2NC3c2ccccc2OC)cc1 (centres undefined)	.	10%	?	-9%
CCc1ccc(-c2nc(CN3CCCC(C(=O)NCc4ccc(C)cc4)C3)c(C)o2)cc1 (centres undefined)	.	-3%	?	-9%
C=CCN1C(=O)/C(=C/c2cc(C)n(-c3cccnc3)c2C)C(=O)NC1=S	-19	?	22µM*	-19%
O=C(Oc1ccccc1)N1CCC[C@@]2(CCN(C(c3ccccc3)c3ccccc3)C2)C1	-34*	.	.	.
Cc1ccc(O)c(C(CCN(C(C)C)C(C)C)c2ccccc2)c1 (centres undefined)	2	-4%	1%	-3%
O[N+]1=CC=CCC1=S.On1ccccc1=S.[Zn]	-42*	?	?	-23%
O=C1CC(=O)N(c2ccccc2)C(=O)N1c1ccccc1	1	.	.	.
Cc1ccc(Cl)cc1N1CCN(c2ncnc3c2nc2n3CCCC2)CC1	.	-13%	?	-14%
Cc1ccc(C(=O)Nc2c(C(=O)Nc3ccc(C)c(C)c3)sc3nc(C)cc(C)c23)cc1	.	-14%	?	?
O=C1Nc2ccc(Br)cc2C(c2ccc(Cl)cc2)=NC1O (centres undefined)	-34*	.	.	.
N=C1/C(=C/c2ccc(OC(=O)c3ccco3)cc2)C(=O)N=C2SC=CN12	-2	2%	?	-14%
CCOc1cncc(/C=C/CCNC)c1	3	.	.	.
COc1ccc(C(=O)N2CCOCC2)cc1S(=O)(=O)N1CCC(C)CC1	-1	-3%	0%	2%
Cc1cc(C)nc(OC(=O)c2ccc(Cl)cc2Cl)n1	1	-14%	?	-15%
CCCCCCCCCOc1ccc2[nH]cc(CCN)c2c1	-1	?	?	7.9µM*[quencher]
O=c1[nH]c(=O)n(Cc2ccco2)c(O)c1/C=N/N1CCCCCC1	0	5%	1%	2%
Cc1ccc(N2C(=O)/C(=C/c3ccc(CN(CCC#N)S(C)(=O)=O)o3)C(=O)NC2=S)cc1C	1	?	18µM*	-26%
CN(C)c1ccc(C(=O)c2ccc(N(C)C)cc2)cc1	0	6%	?	-19%
CC(=O)Oc1c2c(c(CC=C(C)C)c3c1C(=O)C1=CC4CC5C(C)(C)OC(C/C=C(\C)C(=O)O)(C4=O)[C@]15O3)OC(C)(CCC=C(C)C)C=C2 (some centres undefined)	-2	10µM*	7.1µM*	?
